Measurements reported in PubChem BioAssay (NCATS).
Results filed as inconclusive are left out. Entries that show only a call come without a potency. The source made the active and inactive calls. Unless noted, calls come from the whole dose curve; as a rule, active = well fitted curve in the direction sought with a large enough effect; inconclusive = small, poorly fitted or top-dose-only effect, or another doubt; inactive = no such curve, though single readings can be large; an effect the other way counts as inactive or inconclusive.

What was measured:
[1] = molecular target: Catechol O-methyltransferase (Homo sapiens) (UniProt P21964); test: Confirmatory Screen for Target Class Profiling of Small Molecule Inhibitors of Methyltransferases (AID 1745852); settings: MTase-Glo luminescence, SAH detection, recombinant enzyme; measured here: COMT max response; stronger effect = lower value
[2] = molecular target: Guanidinoacetate N-methyltransferase (Homo sapiens) (UniProt Q14353); test: as above; settings: activity change, negative = inhibition: at 57.3 µM (top of the series) unless noted
[3] = molecular target: Nicotinamide N-methyltransferase (Homo sapiens) (UniProt P40261); test: as above; settings: MTase-Glo luminescence, SAH detection, recombinant enzyme; measured here: NNMT max response; stronger effect = lower value
[4] = molecular target: Phenylethanolamine N-methyltransferase (Homo sapiens) (UniProt P11086); test: as above; settings: MTase-Glo luminescence, SAH detection, recombinant enzyme; measured here: PNMT max response; stronger effect = lower value
[5] = molecular target: DNA repair nuclease/redox regulator APEX1 (Homo sapiens) (UniProt P27695); test: qHTS Validation Assay for Inhibitors of the Human Apurinic/apyrimidinic Endonuclease 1 (APE1) (AID 1705;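 note: TAMRA fluorescence gain over two minutes as APE1 cuts a quenched THF abasic duplex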)
Outline: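 qHTS, 1536-well. APE1 + cpd 15 min RT → 50 nM TAMRA/BHQ-2 THF-abasic dsDNA substrate → kinetic fluorescence, 3 reads/60 s; delta(read3−read1) = reaction progress. No-enzyme buffer = negative control.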

[6] = Counterscreen for APE1 Inhibitors: Fluorescent Dye Displacement Validation Assay (AID 1707)
Outline: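 Loss of Thiazole Orange fluorescence marks promiscuous DNA binders. The dye (250 nM) is mixed with 50 nM abasic-site dsDNA in pH7.5 Tris buffer containing MgCl2, then compounds are added and emission is read once.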

[7] = qHTS for differential inhibitors of proliferation of Plasmodium falciparum line 7G8 (AID 1815);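 note: parasite growth measured after three days of incubation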; note: potency is the fitted concentration of half-maximal effect
[8] = qHTS for differential inhibitors of proliferation of Plasmodium falciparum line GB4 (AID 1816); settings: Potency: Plasmodium falciparum GB4 proliferation inhibition;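 note: potency is the fitted concentration of half-maximal effect; parasite growth measured after 72 h incubation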
[9] = qHTS for differential inhibitors of proliferation of Plasmodium falciparum line 3D7 (AID 1876); note: potency is the fitted concentration of half-maximal effect
[10] = qHTS for differential inhibitors of proliferation of Plasmodium falciparum line D10 (AID 1877);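 note: parasites grown with compound for 72 h before DNA staining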; note: potency is the fitted concentration of half-maximal effect
[11] = qHTS for differential inhibitors of proliferation of Plasmodium falciparum line Dd2 (AID 1882); settings: Potency: Plasmodium falciparum Dd2 proliferation inhibition; note: nearly all actives have a fitted effect of over 65% in size; note: potency is the fitted concentration of half-maximal effect
Outline: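 SYBR Green DNA fluorescence (ex 485, em 535 nm) after overnight lysis quantifies parasite growth; compound exposure lasted 72 h at 37 C on infected red cells at 2.5% hematocrit, 0.3% parasitemia (final). Artemisinin 0.29 uM and vehicle wells define normalization.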

[12] = qHTS for differential inhibitors of proliferation of Plasmodium falciparum line W2 (AID 1883); settings: Potency: Plasmodium falciparum W2 proliferation inhibition;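 note: potency is the fitted concentration of half-maximal effect; parasites grown with compound for 72 h before lysis and staining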
[13] = qHTS for differential inhibitors of proliferation of Plasmodium falciparum line HB3 (AID 1886); settings: Potency: Plasmodium falciparum HB3 proliferation inhibition;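 note: parasites grown with compound for 72 h before SYBR Green readout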; note: potency is the fitted concentration of half-maximal effect
[14] = molecular target: Ferritin light chain (Equus caballus) (UniProt P02791); test: qHTS Validation Assay for Identification of Novel General Anesthetics (AID 2323)
Outline: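 Fluorescence at 535 nm (excitation 380 nm) reported loss of 1-AMA binding to horse-spleen apoferritin (10 uM) in PBS with 50% saturated 1-aminoanthracene, after 10 min room-temperature incubation with compound; values from Hill fits of normalized response.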

[15] = molecular target: ATP-dependent DNA helicase Q1 (Homo sapiens) (UniProt P46063); test: qHTS Validation Assay for Inhibitors of RecQ-Like Dna Helicase 1 (RECQ1) (AID 2353)
Outline: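 RECQ1T1 50 nM; forked duplex (20 bp + 30-nt ss tails) 200 nM, ATP 2 mM final; pH 8.0, 2 mM MgCl2, 2.5 ug/ml poly(dI-dC); 15 min compound preincubation; discontinuous kinetic read over 2 h at RT.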

[16] = Validation screen for small molecules that induce DNA re-replication in MCF 10A normal breast cells (AID 463097); note: nearly all actives have a fitted effect of over 60% in size; note: potency is the fitted concentration of half-maximal effect
Outline: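 Image-based qHTS: normal breast cells are incubated with compound for 48 hr, stained with Hoechst, and scanned for total nuclear fluorescence. Compounds raising the fraction of nuclei with elevated DNA content count as re-replication inducers.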

[17] = Quantitative high throughput screen for delayed death inhibitors of the malarial parasite plastid, 96 hour incubation (AID 488745); note: nearly all actives have a fitted effect of over 70% in size; note: potency is the fitted concentration of half-maximal effect
Outline: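 Decreased firefly luciferase luminescence indicates inhibited growth of reporter-integrated P. falciparum after two generations (96 h, 37 C, 5% CO2). Infected erythrocytes at 0.1% parasitemia, 2% hematocrit, in Albumax-supplemented RPMI 1640.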

[18] = Quantitative high throughput screen for delayed death inhibitors of the malarial parasite plastid, 48 hour incubation (AID 488752); note: nearly all actives have a fitted effect of over 65% in size; note: potency is the fitted concentration of half-maximal effect
Outline: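 One-generation (48 h) growth assay: a decrease in luciferase signal from an integrated reporter in P. falciparum-infected red cells (0.1% parasitemia, 2% hematocrit) after compound exposure at 37 C indicates parasite inhibition.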

[19] = molecular target: M-phase phosphoprotein 8 (Homo sapiens) (UniProt Q99549); test: qHTS Validation Assay for Inhibitors for MPP8 Chromodomain Interactions with Methylated Histone Tails (AID 488949); note: nearly all actives have a fitted effect of over 55% in size; note: potency is the fitted concentration of half-maximal effect;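 for activity change, negative = inhibition: 50 nM MPP8 with 50 nM peptide preformed then compounds added for 30 min; AlphaScreen signal from MPP8 chromodomain bound to biotinylated H3K9me3 peptide; top concentration of the series differs between compounds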
Outline: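 50 nM MPP8 + 50 nM b-H3K9me3 peptide, PBS pH 7.4/0.01% Tween-20, 30 min RT; + cpd 30 min RT; + AlphaScreen donor/Ni-chelate acceptor beads 10 ug/mL final, 30 min dark; luminescence read.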

[20] = molecular target: Transient receptor potential cation channel subfamily V member 1 (Homo sapiens) (UniProt Q8NER1); test: HTS Assay for Compounds that Act as Enhancers of the Vanilloid Receptor 1 (AID 488979)
Outline: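 TRPV1-expressing cells loaded with Fluo-8 calcium dye; compounds added and calcium influx read kinetically for 3 min (agonist phase), then capsaicin at EC20 added and read 2 min more for enhancement. Fluorescence ex 480/em 520 nm.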

[21] = molecular target: Thyrotropin receptor (Homo sapiens) (UniProt P16473); test: qHTS Assay for Antagonists of the Thyroid Stimulating Hormone Receptor (AID 488980)
Outline: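 Readout is cAMP by HTRF competition between cellular cAMP and cAMP-d2 for a cryptate-labelled antibody. Antagonism was assessed in TSHR-transfected HEK293 cells stimulated with 4 nM TSH (EC80, final) in the presence of RO 20-1724.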

[22] = molecular target: Thyrotropin-releasing hormone receptor (Homo sapiens) (UniProt P34981); test: qHTS for Small Molecule Agonists and Allosteric Enhancers of Human TRH Receptor: Validation Screen for Agonists (AID 493127;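 active = calcium activation more than 3 SD above the typical response in the agonist read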;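 note: intracellular calcium rise by fluo-8 fluorescence before TRH EC20 addition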); settings: TRH receptor agonist cell assay; at 2 µM; stronger effect = higher value
Outline: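 Compound-evoked intracellular calcium release in fluo-8-loaded TRHR cells, read kinetically on FDSS (Ex 480/Em 530, 1 s/cycle) after 23 nL pintool transfer. Agonist phase preceded 10 nM TRH EC20 addition.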

[23] = molecular target: Galactokinase (Homo sapiens) (UniProt P51570); test: qHTS Validation Assay for Inhibitors of Human Galactokinase (GALK) (AID 493189)
Outline: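 5 nM GALK / 100 uM galactose / 35 uM ATP, 20 mM HEPES pH8.0, 5 mM MgCl2, 60 mM NaCl, 1 mM DTT, 0.01% BSA (final). RT 1 h; Kinase-Glo Plus luminescence.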

[24] = molecular target: Voltage-gated inwardly rectifying potassium channel KCNH2 (Homo sapiens) (UniProt Q12809); test: qHTS Assay for Small Molecule Inhibitors of the Human hERG Channel Activity (AID 588834);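 note: potency is the fitted concentration of half-maximal effect; lower thallium flux fluorescence means stronger hERG block; nearly all actives have a fitted effect of over 50% in size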
Outline: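 Step 1: BacMam hERG transduction of U2OS, 4 hrs RT. Step 2: overnight 37 °C, plate 2000 cells/well, 4 hr. Step 3: FluxOR load, compound 10 min, stimulate, read fluorescence.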

[25] = molecular target: RecQ-like DNA helicase BLM (Homo sapiens) (UniProt P54132); test: qHTS Validation Assay for Inhibitors of Bloom's syndrome helicase (BLM) (AID 2364)
Outline: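 BLM 50 nM in 25 mM Tris-HCl pH 8.0, 5 mM NaCl, 2 mM MgCl2, 1 mM DTT, 0.01% Tween-20, 2.5 ug/ml poly(dI-dC); 15 min cpd preinc, RT. Start: 200 nM forked DNA + 2 mM ATP (final). TAMRA read, 2 reads 2 h apart.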

Sequence of DNA repair nuclease/redox regulator APEX1 (Homo sapiens) (P27695 whole entry, looked up): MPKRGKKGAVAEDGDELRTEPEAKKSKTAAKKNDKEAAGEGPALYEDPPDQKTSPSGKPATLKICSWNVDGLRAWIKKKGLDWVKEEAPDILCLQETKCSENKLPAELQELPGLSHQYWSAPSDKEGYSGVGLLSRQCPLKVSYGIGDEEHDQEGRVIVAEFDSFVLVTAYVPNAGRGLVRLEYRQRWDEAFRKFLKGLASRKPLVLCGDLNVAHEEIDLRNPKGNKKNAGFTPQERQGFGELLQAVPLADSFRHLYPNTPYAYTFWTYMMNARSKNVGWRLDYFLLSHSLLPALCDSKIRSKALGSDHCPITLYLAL
Sequence of Thyrotropin-releasing hormone receptor (Homo sapiens) (P34981 whole entry, looked up): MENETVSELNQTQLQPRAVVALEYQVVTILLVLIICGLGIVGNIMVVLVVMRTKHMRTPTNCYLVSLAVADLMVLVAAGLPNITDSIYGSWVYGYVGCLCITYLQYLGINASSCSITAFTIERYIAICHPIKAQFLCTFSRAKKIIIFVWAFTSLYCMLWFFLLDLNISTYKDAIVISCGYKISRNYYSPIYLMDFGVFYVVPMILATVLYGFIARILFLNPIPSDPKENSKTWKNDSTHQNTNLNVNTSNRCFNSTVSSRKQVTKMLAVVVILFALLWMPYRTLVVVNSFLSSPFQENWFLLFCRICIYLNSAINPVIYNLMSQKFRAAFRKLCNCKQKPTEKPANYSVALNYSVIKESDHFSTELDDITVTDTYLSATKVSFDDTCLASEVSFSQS
Sequence of Catechol O-methyltransferase (Homo sapiens) (P21964 whole entry, looked up): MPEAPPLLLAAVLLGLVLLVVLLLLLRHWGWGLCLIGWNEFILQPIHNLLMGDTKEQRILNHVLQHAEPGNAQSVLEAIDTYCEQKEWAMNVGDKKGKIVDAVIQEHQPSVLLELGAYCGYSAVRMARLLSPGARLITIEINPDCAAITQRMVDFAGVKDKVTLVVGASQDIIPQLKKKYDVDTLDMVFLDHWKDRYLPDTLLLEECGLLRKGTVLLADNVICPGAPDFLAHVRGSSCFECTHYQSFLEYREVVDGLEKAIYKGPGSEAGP
Sequence of Thyrotropin receptor (Homo sapiens) (P16473 whole entry, looked up): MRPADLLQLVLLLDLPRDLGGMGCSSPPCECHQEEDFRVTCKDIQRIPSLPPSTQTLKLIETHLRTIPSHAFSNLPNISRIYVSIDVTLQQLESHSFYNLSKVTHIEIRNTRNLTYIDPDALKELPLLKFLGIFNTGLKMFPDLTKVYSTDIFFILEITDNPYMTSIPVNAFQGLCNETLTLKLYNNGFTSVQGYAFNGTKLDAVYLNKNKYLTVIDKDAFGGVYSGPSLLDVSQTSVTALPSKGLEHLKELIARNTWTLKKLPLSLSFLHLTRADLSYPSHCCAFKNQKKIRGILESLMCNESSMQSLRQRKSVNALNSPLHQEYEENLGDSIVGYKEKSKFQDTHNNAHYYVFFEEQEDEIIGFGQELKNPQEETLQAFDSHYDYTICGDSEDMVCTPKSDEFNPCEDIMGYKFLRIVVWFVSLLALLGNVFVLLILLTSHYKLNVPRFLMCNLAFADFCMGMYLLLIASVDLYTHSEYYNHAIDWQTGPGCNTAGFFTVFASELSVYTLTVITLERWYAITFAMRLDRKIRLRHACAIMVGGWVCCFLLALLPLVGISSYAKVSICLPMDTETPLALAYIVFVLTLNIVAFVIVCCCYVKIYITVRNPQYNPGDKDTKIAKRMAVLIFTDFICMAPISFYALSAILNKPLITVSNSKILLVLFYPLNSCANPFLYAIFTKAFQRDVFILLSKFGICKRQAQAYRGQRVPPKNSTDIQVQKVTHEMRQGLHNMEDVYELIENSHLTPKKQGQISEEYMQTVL
Sequence of ATP-dependent DNA helicase Q1 (Homo sapiens) (P46063 whole entry, looked up): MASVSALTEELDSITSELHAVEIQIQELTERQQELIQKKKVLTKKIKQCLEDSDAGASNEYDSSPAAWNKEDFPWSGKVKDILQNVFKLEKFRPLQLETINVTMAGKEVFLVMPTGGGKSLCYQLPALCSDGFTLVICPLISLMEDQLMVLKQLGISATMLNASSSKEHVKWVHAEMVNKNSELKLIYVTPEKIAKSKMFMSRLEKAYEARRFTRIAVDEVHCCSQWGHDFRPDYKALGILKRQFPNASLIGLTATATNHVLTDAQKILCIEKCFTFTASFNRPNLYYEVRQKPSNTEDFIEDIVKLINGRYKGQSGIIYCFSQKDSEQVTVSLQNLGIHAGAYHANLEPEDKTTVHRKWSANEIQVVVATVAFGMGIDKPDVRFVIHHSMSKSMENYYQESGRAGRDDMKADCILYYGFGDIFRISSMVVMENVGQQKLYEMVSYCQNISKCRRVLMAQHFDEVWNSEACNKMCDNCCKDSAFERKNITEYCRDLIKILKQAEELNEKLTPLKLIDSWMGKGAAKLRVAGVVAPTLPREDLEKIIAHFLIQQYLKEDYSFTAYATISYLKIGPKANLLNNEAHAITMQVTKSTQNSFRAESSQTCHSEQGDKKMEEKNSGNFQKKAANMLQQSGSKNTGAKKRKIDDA
Sequence of Ferritin light chain (Equus caballus) (P02791 2-175 limits assumed): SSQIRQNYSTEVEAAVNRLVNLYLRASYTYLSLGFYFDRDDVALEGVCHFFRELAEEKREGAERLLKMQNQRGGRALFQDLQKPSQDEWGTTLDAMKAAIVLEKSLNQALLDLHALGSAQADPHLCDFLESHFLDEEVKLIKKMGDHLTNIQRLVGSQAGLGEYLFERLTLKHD
Sequence of Nicotinamide N-methyltransferase (Homo sapiens) (P40261 whole entry, looked up): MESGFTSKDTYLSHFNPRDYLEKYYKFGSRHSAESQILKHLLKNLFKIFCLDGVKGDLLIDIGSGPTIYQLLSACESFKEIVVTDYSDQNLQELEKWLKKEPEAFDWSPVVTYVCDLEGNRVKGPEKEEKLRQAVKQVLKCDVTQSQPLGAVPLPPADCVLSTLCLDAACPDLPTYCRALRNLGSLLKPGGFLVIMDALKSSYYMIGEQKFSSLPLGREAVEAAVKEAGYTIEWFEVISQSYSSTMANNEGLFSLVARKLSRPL
Sequence of Galactokinase (Homo sapiens) (P51570 whole entry, looked up): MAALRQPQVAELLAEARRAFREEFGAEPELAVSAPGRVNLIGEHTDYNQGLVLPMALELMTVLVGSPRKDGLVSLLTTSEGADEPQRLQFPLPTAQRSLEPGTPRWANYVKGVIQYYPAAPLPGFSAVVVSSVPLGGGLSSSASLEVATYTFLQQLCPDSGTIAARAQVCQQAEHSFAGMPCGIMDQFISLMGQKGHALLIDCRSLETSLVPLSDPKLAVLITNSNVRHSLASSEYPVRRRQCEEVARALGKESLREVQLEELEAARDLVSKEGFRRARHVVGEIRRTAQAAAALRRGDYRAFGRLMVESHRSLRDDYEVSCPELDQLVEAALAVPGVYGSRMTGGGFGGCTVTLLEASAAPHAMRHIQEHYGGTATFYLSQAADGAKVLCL
Sequence of Transient receptor potential cation channel subfamily V member 1 (Homo sapiens) (Q8NER1 whole entry, looked up): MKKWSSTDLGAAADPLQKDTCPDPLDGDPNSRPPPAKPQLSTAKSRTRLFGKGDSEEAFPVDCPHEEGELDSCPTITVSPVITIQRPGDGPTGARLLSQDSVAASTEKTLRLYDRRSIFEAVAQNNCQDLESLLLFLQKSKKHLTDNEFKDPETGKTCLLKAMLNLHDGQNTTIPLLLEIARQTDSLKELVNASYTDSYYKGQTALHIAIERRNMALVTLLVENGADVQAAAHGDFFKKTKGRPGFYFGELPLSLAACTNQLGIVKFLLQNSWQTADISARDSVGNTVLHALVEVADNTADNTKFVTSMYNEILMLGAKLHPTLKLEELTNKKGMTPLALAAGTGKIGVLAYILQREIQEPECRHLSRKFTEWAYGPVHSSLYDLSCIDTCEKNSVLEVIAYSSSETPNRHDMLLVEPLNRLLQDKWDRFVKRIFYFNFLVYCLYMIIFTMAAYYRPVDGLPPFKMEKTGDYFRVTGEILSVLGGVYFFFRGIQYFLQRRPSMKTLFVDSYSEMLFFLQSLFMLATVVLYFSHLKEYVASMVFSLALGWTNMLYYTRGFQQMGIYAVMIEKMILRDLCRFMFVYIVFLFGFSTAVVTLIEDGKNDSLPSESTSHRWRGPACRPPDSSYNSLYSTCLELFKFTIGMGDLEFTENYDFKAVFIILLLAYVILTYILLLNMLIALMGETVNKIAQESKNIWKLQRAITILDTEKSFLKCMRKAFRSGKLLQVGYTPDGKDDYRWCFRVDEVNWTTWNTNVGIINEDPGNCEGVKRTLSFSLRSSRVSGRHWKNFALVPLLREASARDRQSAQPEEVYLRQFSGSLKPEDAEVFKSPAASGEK
Sequence of Phenylethanolamine N-methyltransferase (Homo sapiens) (P11086 whole entry, looked up): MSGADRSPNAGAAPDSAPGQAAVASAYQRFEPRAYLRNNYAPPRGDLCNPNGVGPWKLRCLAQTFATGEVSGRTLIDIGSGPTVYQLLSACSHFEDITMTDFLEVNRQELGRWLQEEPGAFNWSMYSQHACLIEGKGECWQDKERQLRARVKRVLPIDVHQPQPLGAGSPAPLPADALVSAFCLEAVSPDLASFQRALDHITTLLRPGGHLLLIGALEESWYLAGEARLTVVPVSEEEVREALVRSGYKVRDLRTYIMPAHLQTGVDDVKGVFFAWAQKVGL

Question: Which activity [1] does the source give for CN1CCC(N2CC[C@H](c3nc4ccccc4[nH]3)C2)CC1 here?
Answer: -6.53%

Question: And the activity change, negative = inhibition [2]?
Answer: -8.47% [at 114 µM]

Question: And the activity [3]?
Answer: -26.5%

Question: And the activity [4]?
Answer: -6.23%

Question: Which Potency [5] does the source give for Cc1c(C)c2c(c(C)c1O)CCC(C)(CN1CCN(c3cc(N4CCCC4)nc(N4CCCC4)n3)CC1)O2 (stereo not given) here?
Answer: inactive

Question: And the outcome [6]?
Answer: inactive

Question: What about the Potency [7] of the same compound?
Answer: 562 nM (active)

Question: And the Potency [8]?
Answer: 501 nM (active)

Question: And the Potency [9]?
Answer: 891 nM (active)

Question: And the Potency [10]?
Answer: 501 nM (active)

Question: What about the Potency [11] of the same compound?
Answer: 1260 nM (active)

Question: What about the Potency [12] of the same compound?
Answer: 355 nM (active)

Question: What about the Potency [13] of the same compound?
Answer: 891 nM (active)

Question: And the outcome [14]?
Answer: inactive

Question: And the outcome [15]?
Answer: inactive

Question: And the Potency [16]?
Answer: 4470 nM (active)

Question: And the Potency [17]?
Answer: 1650 nM (active)

Question: And the Potency [18]?
Answer: 1850 nM (active)

Question: And the Potency [19]?
Answer: 11200 nM (active)

Question: And the outcome [20]?
Answer: inactive

Question: And the outcome [21]?
Answer: inactive

Question: And the activation [22]?
Answer: -7.62% (inactive)

Question: What about the outcome [23] of the same compound?
Answer: inactive

Question: What about the Potency [24] of the same compound?
Answer: 7080 nM (active)

Question: Which results are given for C=C[C@@H]1CN2CC[C@@H]1C[C@@H]2[C@H](O)c1ccnc2ccc(OC)cc12?
Answer: Potency [5]: inactive; outcome [6]: inactive; Potency [11]: 126 nM (active); outcome [14]: inactive; outcome [15]: inactive; Potency [25]: inactive; Potency [16]: inactive; Potency [17]: 16.5 nM (active); Potency [18]: 26.2 nM (active)

Question: Which activity [1] does the source give for CC1CCN(CCCNC(=O)C2CCc3sc(C(=O)N4CCCC4)cc3C2)CC1 (stereo not given) here?
Answer: 4.14%

Question: And the activity change, negative = inhibition [2]?
Answer: 6.27%

Question: What about the activity [3] of the same compound?
Answer: -0.224%

Question: What about the activity [4] of the same compound?
Answer: 4.65%

Question: For Cc1cnccc1NCCn1ccnc1-c1cc2n(n1)CCCNC2, which activity [1] is on record?
Answer: -0.636%

Question: And the activity change, negative = inhibition [2]?
Answer: 2.5%

Question: And the activity [3]?
Answer: 0.35%

Question: And the activity [4]?
Answer: 0.494%

Question: Which results are given for COc1cc2c(cc1O)CCC1C2CC[C@]2(C)[C@@H](O)CC[C@@H]12 (stereo not given in full)?
Answer: Potency [5]: inactive; outcome [6]: inactive; Potency [7]: inactive; Potency [9]: inactive; Potency [10]: inactive; Potency [11]: inactive; Potency [12]: 15800 nM (active); Potency [13]: inactive; outcome [14]: inactive; outcome [15]: inactive; Potency [17]: inactive; Potency [18]: inactive; outcome [20]: inactive; outcome [21]: inactive; activation [22]: 1% (inactive); outcome [23]: inactive

Question: For CC(=O)SC1CC2=CC(=O)CC[C@]2(C)C2CC[C@@]3(C)[C@@H](CC[C@@]34CCC(=O)O4)C12 (stereo not given in full), which Potency [5] is on record?
Answer: inactive

Question: What about the outcome [6] of the same compound?
Answer: inactive

Question: What about the Potency [7] of the same compound?
Answer: 11200 nM (active)

Question: What about the Potency [8] of the same compound?
Answer: 7940 nM (active)

Question: And the Potency [12]?
Answer: 7080 nM (active)

Question: What about the outcome [14] of the same compound?
Answer: inactive

Question: What about the outcome [15] of the same compound?
Answer: inactive

Question: What about the Potency [18] of the same compound?
Answer: inactive

Question: And the Potency [19]?
Answer: inactive

Question: And the outcome [20]?
Answer: inactive

Question: What about the outcome [21] of the same compound?
Answer: inactive

Question: And the activation [22]?
Answer: 1.19% (inactive)

Question: And the outcome [23]?
Answer: inactive
